Source: PubChem BioAssay
Hits are enriched below; roughly 3.6% of the tested compounds scored in any of these assays.
B2AR arrestin ag – agonists recruiting beta-arrestin to human beta2-adrenergic receptor. P07550. HTLA Tango cells, beta-arrestin recruitment, luciferase luminescence, 18 h. Potency, µM (top dose mostly 46.1 µM), actives largely listed as activators. 44,000 tested, under 10 active;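 note: potency is the fitted concentration of half-maximal effect; 0% = DMSO and full agonism = EC100 isoproterenol or metaproterenol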
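Luminescence read-out: arrestin recruitment to recombinant beta2-AR releases tTA, inducing luciferase. Cells exposed 18 hr at 37 degrees C to up to 46 microM compound; %Activity from corrected signal, concentration-response curves classified by r2, magnitude and efficacy.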
DRV1 agonist – GPR32 (DRV1) agonism, beta-arrestin recruitment; O75388; CHO-K1 GPR32 beta-arrestin PathHunter luminescence, 90 min; zero percent set by DMSO-only wells; activation, % at 76.9 µM; 48,000 compounds, 2.5% hits; AID 1346428;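 active = activation of at least 60% and not above a set upper limit, about 1 call in 100 departs from these limits; inconclusive = activation of 40% to 60%, or above that upper limit; inactive = activation under 40%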; note: 0% is about no effect
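Agonism was scored by beta-Gal fragment complementation (chemiluminescent read, 1 h detection at ambient temperature) reporting beta-arrestin binding to GPR32 in engineered CHO-K1 cells. Compound treatment lasted 90 min at 37 C, normalized to a DMSO basal control.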
TSG101-PTAP inh – TSG101-PTAP interaction inhibition, HIV-1 budding; AID 1347069; Q99816; Potency, µM (highest dose often 115 µM), actives largely listed as inhibitors; 44,000 tested, under 10 active; Fluorescence polarization, FITC-PTAP peptide/Tsg101, 20 min; note: potency is the fitted concentration of half-maximal effect; 0% is about no effect
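Fluorescence polarization: Tsg101 binding domain (10 uM final) in 10 mM HEPES pH 7.5, 0.15 M NaCl, 0.01% Tween 20, 3 mM EDTA, 0.1 mM TCEP; compounds pinned; FITC-PTAP peptide 50 nM final; 20 min, r.t.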
GALK inhibitor – inhibitors of human galactokinase (GALK) | AID 1347072 | P51570 | 44,000 tested, under 10 active | Potency, µM (highest dose often 57.5 µM), for inactives: at the top dose activity, negative = inhibition, most hits filed as inhibitors | recombinant GALK, Kinase-Glo ATP luminescence, 1 h;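 note: plate controls were full GALK reaction for no effect and reaction lacking GALK for full effect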
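5 nM GALK; 35 uM ATP; 100 uM D-galactose; 20 mM HEPES pH 8.0, 5 mM MgCl2, 60 mM NaCl, 1 mM DTT, 0.01% BSA; 1 h RT; Kinase-Glo Plus luminescence.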
NTMT1 inhibitor – blocks human N-terminal methyltransferase 1 activity; Q9BV86; NTMT1 MTase-Glo SAH luminescence, purified enzyme; Potency, µM (top dose mostly 114 µM), without a hit: top-dose activity change, negative = inhibition, actives largely listed as inhibitors; 59,000 compounds, 2.5% hits;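 note: potency is the fitted concentration of half-maximal effect; plate controls were DMSO vehicle for no effect and no enzyme for full effect; nearly all actives have a fitted effect of over 65% in size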
GALC G270D act – enhancers of human galactocerebrosidase G270D mutant activity in cells; Potency, µM (top dose mostly 57.5 µM), most hits filed as activators; 45,000 compounds, 0.1% hits; AID 1159614; P54803; 145M-Twi-hGALC-G270D cells (Twitcher mouse brain line with human GALC G270D), HMU-beta-Gal fluorescence, 48 h; note: potency is the fitted concentration of half-maximal effect; 0% is about no effect; nearly all actives have a fitted effect of over 65% in size
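Live 145M-Twi cells (Twitcher mouse brain-derived, GALC-null) stably expressing human GALC-G270D, with a wild-type GALC line, were compound-treated. Residual GALC activity was then read as fluorescence from 0.1 mM final HMU-β-gal at pH 5.2; higher signal means activation.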
DYRK1A KinaseGlo – blocks recombinant human DYRK1A kinase activity. shares compounds with NTMT1 inhibitor. 100 compounds, 80% hits. recombinant DYRK1A, Kinase-Glo ATP depletion luminescence. Potency, µM (doses to about 76.9 µM), for inactives: top-dose activity change, negative = inhibition, hits mostly inhibitors
USP2 K63 confirm – confirmation of human USP2a inhibitors with K63 diubiquitin substrate | shares compounds with NTMT1 inhibitor | USP2 cleavage of DiUb K63-3IQF, fluorescence kinetic | Potency, µM (doses to about 57.5 µM), without a hit: at the highest dose activity change, negative = inhibition, actives largely listed as inhibitors | 30 compounds, 80% hits
Target sequence (O75604 whole entry, looked up): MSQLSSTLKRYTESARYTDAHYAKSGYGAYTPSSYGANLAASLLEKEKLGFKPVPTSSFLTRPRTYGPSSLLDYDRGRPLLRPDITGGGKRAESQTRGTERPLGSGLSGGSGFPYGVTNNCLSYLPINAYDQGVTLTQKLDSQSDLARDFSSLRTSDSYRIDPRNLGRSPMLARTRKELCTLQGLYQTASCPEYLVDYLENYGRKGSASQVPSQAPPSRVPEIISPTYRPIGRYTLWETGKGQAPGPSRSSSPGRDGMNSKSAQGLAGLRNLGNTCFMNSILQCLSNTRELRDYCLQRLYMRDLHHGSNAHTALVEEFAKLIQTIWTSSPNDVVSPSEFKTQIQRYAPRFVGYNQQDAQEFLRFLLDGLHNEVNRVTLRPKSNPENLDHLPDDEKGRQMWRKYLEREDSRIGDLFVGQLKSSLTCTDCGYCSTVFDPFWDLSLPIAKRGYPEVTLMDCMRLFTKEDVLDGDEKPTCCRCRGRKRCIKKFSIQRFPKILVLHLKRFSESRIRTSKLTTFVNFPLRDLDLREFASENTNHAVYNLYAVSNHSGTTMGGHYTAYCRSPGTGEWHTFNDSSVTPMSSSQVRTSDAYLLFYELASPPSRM
Casp6 inh – selectivity of USP2a inhibitors: human caspase-6 inhibition; shares compounds with NTMT1 inhibitor; Caspase 6 enzyme, Caspase-Glo 6 luminescence; activity change, negative = inhibition, % at 46.1 µM; 30 tested, under 10 active; AID 652277
NNMT inh – blocks human NNMT methyltransferase. AID 1645878. Potency, µM (titrated, usually from 57.1 µM), for the others: top-dose activity, negative = inhibition, most hits filed as inhibitors. NNMT MTase-Glo luminescence, SAH detection. shares compounds with NTMT1 inhibitor. 120 compounds, 10% hits
The depositor's hits bear a star; i = inactive; ? = inconclusive; nt = no result given; ! = repeats disagree; [ ] = remark or other dose. Unless noted, calls come from the whole dose curve; as a rule, active = well fitted curve in the direction sought with a large enough effect; inconclusive = small, poorly fitted or top-dose-only effect, or another doubt; inactive = no such curve, though single readings can be large; an effect the other way counts as inactive or inconclusive.

SMILES	B2AR arrestin ag	DRV1 agonist	TSG101-PTAP inh	GALK inhibitor	NTMT1 inhibitor	GALC G270D act	others
Cc1nc(C)c(-c2ccc3ncnc(NCCc4cnc[nH]4)c3c2)s1	nt	nt	nt	nt	?	nt	DYRK1A KinaseGlo=26µM*
O=C(NCCN1CCCC1)c1cc(-c2ccc(CN3CCOCC3)cc2)nc2ccc(F)cc12	nt	nt	nt	nt	-16%[29.8 µM]	nt	NNMT inh=-14%[28.6 µM]
Cc1ccc(S(=O)(=O)Nc2ccccc2C(=O)Nc2nc(-c3ccc(Cl)cc3)cs2)cc1	nt	nt	nt	nt	-5%	nt	USP2 K63 confirm=4%;Casp6 inh=-7
O=C(Nc1ccc(-c2ccnc(Nc3ccc(N4CCOCC4)cc3)n2)cc1)C1CCCN1 (stereo not drawn)	nt	nt	nt	nt	-4%	nt
Clc1ccc(Nc2nnc(Cc3ccncc3)c3ccccc23)cc1	nt	72*	nt	nt	89µM*!	i	NNMT inh=?
O=C1c2ccccc2C(=O)N1c1cccc(Cl)c1	nt	nt	nt	nt	0%	nt
Cc1ccc(S(=O)(=O)Nc2cnccc2C(=O)Nc2ccncc2)cc1	nt	nt	nt	nt	?	nt	USP2 K63 confirm=-12%;Casp6 inh=-21
Nc1ncnc2c([C@@H]3N[C@H](CO)[C@@H](O)[C@H]3O)c[nH]c12	nt	nt	nt	nt	1%[57.5 µM]	nt
CC(NC(=O)c1ccc(Cn2c(=O)c3cccn3c3cccnc32)cc1)c1ccccc1 (stereo not drawn)	i	-20	i	1%	?	i
Cc1ccc(S(=O)(=O)Nc2cc(Cl)ccc2C(=O)Nc2nc(-c3ccccc3)cs2)cc1	nt	nt	nt	nt	27µM*!	nt	USP2 K63 confirm=1.7µM*;Casp6 inh=-12
COc1cc(F)c(F)c(Nc2ccc(I)cc2F)c1NS(=O)(=O)C1(CC(O)CO)CC1 (stereo not drawn)	nt	nt	nt	nt	-25%[57.5 µM]	nt
CCOC(=O)c1ccoc1-c1ccc2ncnc(NCc3ccc(C)o3)c2c1	nt	nt	nt	nt	?	nt	DYRK1A KinaseGlo=23µM*
CCCCn1c(NCc2cc(Cl)ccc2O)nc2ccccc21	i	102*	i	-3%	21%	i
CCOC(=O)c1ccc(-c2ccc3ncnc(NCc4csc(C)n4)c3c2)o1	nt	nt	nt	nt	-12%	nt	DYRK1A KinaseGlo=9.2µM*
Cc1ccc(S(=O)(=O)Nc2cnccc2C(=O)Nc2ccc(N3CCOCC3)cc2)cc1	nt	nt	nt	nt	14%	nt
Cc1ccc(S(=O)(=O)Nc2ccccc2C(=O)Nc2nccs2)cc1	nt	nt	nt	nt	25%	nt	USP2 K63 confirm=?;Casp6 inh=17
CC(OC1OCCN(Cc2n[nH]c(=O)[nH]2)C1c1ccc(F)cc1)c1cc(C(F)(F)F)cc(C(F)(F)F)c1 (stereo not drawn)	nt	nt	nt	nt	-6%[57.5 µM]	nt
CCOC(=O)c1ccoc1-c1ccc2ncnc(NCc3csc(C)n3)c2c1	nt	nt	nt	nt	-4%	nt	DYRK1A KinaseGlo=-11%
COc1ccccc1C1N=C(Nc2nc3ccccc3o2)NC2=C1C(=O)CCC2 (stereo not drawn)	nt	nt	nt	nt	5%[57.5 µM]	nt
Cc1ccc(OCCn2c(CCNC(=O)c3ccc(C(C)(C)C)cc3)nc3ccccc32)cc1	nt	nt	nt	nt	6%[57.5 µM]	nt
O=C(CCO[C@@H]1O[C@H](CO)[C@@H](O)[C@H](O)[C@H]1O)c1ccc(O)cc1	nt	nt	nt	nt	1%[29.8 µM]	nt
O=c1c2oc3ccccc3c2n(Cc2cccc(Cl)c2)c(=O)n1Cc1ccco1	i	-5	i	-1%	8%	i
